Measurements taken from publication PMC5913336, “True equilibrium measurement of transcription factor-DNA binding affinities using automated polarization microscopy”.

Biological target: T1, GATAe (Drosophila melanogaster, UniProt Q9VF00 512-604)
T1 sequence: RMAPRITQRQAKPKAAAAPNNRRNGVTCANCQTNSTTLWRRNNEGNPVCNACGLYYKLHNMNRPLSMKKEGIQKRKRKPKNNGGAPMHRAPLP
Assay: FP; 33 mM phosphate pH 7.0, 90 mM NaCl, 0.01% Tween 20, 0.1 mM DTT, 0.5% agarose; room temperature
Settings: tags: N-GST (pGEX-6P-1, kept); dsDNA, one strand shown

Sequence	binding signal	Kd [nM]
CATGTTATCTAG	1.71 Kd / Kd of best base at the position	
CATGTTATCTAC		~7.3
CATGTTATGTAC	25.2 Kd / Kd of best base at the position	
CATATTATCTAC	2.02 Kd / Kd of best base at the position	
CATGTTATCAAC	1.76 Kd / Kd of best base at the position	
CATGTTAGCTAC	25.2 Kd / Kd of best base at the position	
CATGATATCTAC	2.32 Kd / Kd of best base at the position	
CAAGTTATCTAC	2.12 Kd / Kd of best base at the position	
CATGTTATCTTC	1.72 Kd / Kd of best base at the position	
CATGTTATCTCC	1.58 Kd / Kd of best base at the position	
GATGTTATCTAC	1.64 Kd / Kd of best base at the position	
CGTGTTATCTAC	1.55 Kd / Kd of best base at the position	
CAGGTTATCTAC	1.9 Kd / Kd of best base at the position	
CATGTTATTTAC	15.3 Kd / Kd of best base at the position	
CATGTTATCTAA	1.53 Kd / Kd of best base at the position	
CACGTTATCTAC	1.57 Kd / Kd of best base at the position	
CATCTTATCTAC	1.22 Kd / Kd of best base at the position	
CATGTTCTCTAC	42.3 Kd / Kd of best base at the position	
CATTTTATCTAC	1.94 Kd / Kd of best base at the position	

Sequence	binding signal	Kd [nM]
AATGTTATCTAC	1.68 Kd / Kd of best base at the position	
CATGTGATCTAC	11.2 Kd / Kd of best base at the position	
CATGTTATCTGC	1.67 Kd / Kd of best base at the position	
CATGTAATCTAC	2.43 Kd / Kd of best base at the position	
CCTGTTATCTAC	1.53 Kd / Kd of best base at the position	
CATGCTATCTAC	2.34 Kd / Kd of best base at the position	
TATGTTATCTAC	1.62 Kd / Kd of best base at the position	
CATGTTATCCAC	3.95 Kd / Kd of best base at the position	
CATGTTAACTAC	9.8 Kd / Kd of best base at the position	
CTTGTTATCTAC	1.46 Kd / Kd of best base at the position	
CATGTTATCTAT	1.52 Kd / Kd of best base at the position	
CATGGTATCTAC	3.02 Kd / Kd of best base at the position	
CATGTTACCTAC	20.8 Kd / Kd of best base at the position	
CATGTCATCTAC	13.1 Kd / Kd of best base at the position	
CATGTTATATAC	17.7 Kd / Kd of best base at the position	
CATGTTTTCTAC	35.6 Kd / Kd of best base at the position	
CATGTTGTCTAC	9.99 Kd / Kd of best base at the position	
CATGTTATCGAC	2.3 Kd / Kd of best base at the position	
